# Experimental data reported in the supplement of paper PMC8728848.
# About 410 targets per protein were measured; listed, in parts, are those with the strongest signals and a random draw of the rest.
# Legend:
# Experiment in all cases: glycan array binding signal (z-score within array); higher = stronger binding
# Settings in all cases: glycan notation: IUPAC condensed, linker removed
# [1] = target: Fuc(a1-2)Gal(b1-3)GalNAc(b1-3)Gal
# Outline: (§1)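 From the Consortium for Functional Glycomics database, 3228 arrays were curated, keeping only those whose protein sequence was available. Binding is given as a within-array Z-score averaged across arrays sharing a protein sequence and across linkers. Negative Z-scores can be read as non-binding.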
# [2] = target: Fuc(a1-2)Gal(b1-4)Fuc(a1-3)]GlcNAc(b1-2)Man(a1-3)[Fuc(a1-2)Gal(b1-4)[Fuc(a1-3)]GlcNAc(b1-2)Man(a1-6)]Man(b1-4)GlcNAc(b1-4)GlcNAc
# Outline: as §1
# [3] = target: Fuc(a1-2)[Gal(a1-3)]Gal(b1-4)GlcNAc(b1-3)GalNAc
# Outline: as §1
# [4] = target: Fuc(a1-2)[GalNAc(a1-3)]Gal(b1-3)GalNAc(a1-3)[Fuc(a1-2)]Gal(b1-4)GlcNAc
# Outline: as §1
# [5] = target: Fuc(a1-2)[GalNAc(a1-3)]Gal(b1-4)GlcNAc(b1-3)Gal(b1-4)GlcNAc(b1-3)Gal(b1-4)GlcNAc
# Outline: as §1
# [6] = target: Fuc(a1-3)[Gal(b1-4)]GlcNAc(b1-2)Man
# Outline: as §1
# Gal(a1-3)Gal(b1-3)GlcNAc = target: Gal(a1-3)Gal(b1-3)GlcNAc
# Outline: as §1
# [7] = target: Gal(a1-3)Gal(b1-4)[Fuc(a1-3)]GlcNAc(b1-2)Man(a1-3)[Gal(a1-3)Gal(b1-4)[Fuc(a1-3)]GlcNAc(b1-2)Man(a1-6)]Man(b1-4)GlcNAc(b1-4)GlcNAc
# Outline: as §1
# [8] = target: Gal(b1-3)GalNAc(a1-3)[Fuc(a1-2)]Gal(b1-4)GlcNAc
# Outline: as §1
# [9] = target: Gal(b1-3)GlcNAc(b1-2)Man(a1-3)[Gal(b1-3)GlcNAc(b1-2)Man(a1-6)]Man(b1-4)GlcNAc(b1-4)[Fuc(a1-6)]GlcNAc
# Outline: as §1
# [10] = target: Gal(b1-3)GlcNAc(b1-3)Gal(b1-4)Glc
# Outline: as §1
# [11] = target: Gal(b1-3)GlcNAc(b1-3)Gal(b1-4)GlcNAc(b1-6)[Gal(b1-3)GlcNAc(b1-3)]Gal(b1-4)Glc
# Outline: as §1
# [12] = target: Gal(b1-3)GlcNAc(b1-3)Gal(b1-4)[Fuc(a1-3)]GlcNAc(b1-6)[Gal(b1-3)GlcNAc(b1-3)]Gal(b1-4)Glc
# Outline: as §1
# [13] = target: Gal(b1-3)[Fuc(a1-4)]GlcNAc(b1-2)Man
# Outline: as §1
# [14] = target: Gal(b1-4)GlcNAc(b1-2)Man(a1-3)Man(b1-4)GlcNAc(b1-4)GlcNAc
# Outline: as §1
# [15] = target: Gal(b1-4)GlcNAc(b1-2)Man(a1-3)[GlcNAc(b1-4)][Gal(b1-4)GlcNAc(b1-2)Man(a1-6)]Man(b1-4)GlcNAc(b1-4)GlcNAc
# Outline: as §1
# [16] = target: Gal(b1-4)GlcNAc(b1-3)Gal(b1-4)GlcNAc(b1-3)Gal(b1-4)GlcNAc(b1-3)Gal(b1-4)GlcNAc(b1-2)Man(a1-3)[Gal(b1-4)GlcNAc(b1-3)Gal(b1-4)GlcNAc(b1-3)Gal(b1-4)GlcNAc(b1-3)Gal(b1-4)GlcNAc(b1-2)Man(a1-6)]Man(b1-4)GlcNAc(b1-4)GlcNAc
# Outline: as §1
# Gal3S(b1-4)Glc6S = target: Gal3S(b1-4)Glc6S
# Outline: as §1
# [17] = target: Gal3S(b1-4)[Fuc(a1-3)]Glc6S
# Outline: as §1
# Gal3S6S(b1-4)GlcNAc6S = target: Gal3S6S(b1-4)GlcNAc6S
# Outline: as §1
# Gal6P(b1-4)GlcNAc = target: Gal6P(b1-4)GlcNAc
# Outline: as §1
# Gal6S(b1-3)GlcNAc6S = target: Gal6S(b1-3)GlcNAc6S
# Outline: as §1
# [18] = target: GalNAc(b1-3)Gal(a1-4)Gal(b1-4)GlcNAc
# Outline: as §1
# GalNAc(b1-4)Gal(b1-4)Glc = target: GalNAc(b1-4)Gal(b1-4)Glc
# Outline: as §1
# [19] = target: GlcNAc(a1-4)Gal(b1-4)GalNAc
# Outline: as §1
# [20] = target: GlcNAc(a1-4)Gal(b1-4)GlcNAc(b1-3)Gal(b1-4)GlcNAc
# Outline: as §1
# [21] = target: Man(a1-2)Man(a1-2)Man(a1-6)[Man(a1-3)]Man
# Outline: as §1
# Neu5Ac(a2-3)Gal = target: Neu5Ac(a2-3)Gal
# Outline: as §1
# [22] = target: Neu5Ac(a2-3)Gal(b1-3)GlcNAc(b1-2)Man(a1-3)[Neu5Ac(a2-3)Gal(b1-3)GlcNAc(b1-2)Man(a1-6)]Man(b1-4)GlcNAc(b1-4)GlcNAc
# Outline: as §1
# [23] = target: Neu5Ac(a2-3)Gal(b1-4)GlcNAc(b1-2)[Neu5Ac(a2-3)Gal(b1-4)GlcNAc(b1-4)]Man(a1-3)[GlcNAc(b1-4)][Neu5Ac(a2-3)Gal(b1-4)GlcNAc(b1-2)[Neu5Ac(a2-3)Gal(b1-4)GlcNAc(b1-6)]Man(a1-6)]Man(b1-4)GlcNAc(b1-4)GlcNAc
# Outline: as §1
# [24] = target: Neu5Ac(a2-3)Gal(b1-4)[Fuc(a1-3)]GlcNAc(b1-3)GalNAc
# Outline: as §1
# [25] = target: Neu5Ac(a2-3)Gal6S(b1-4)GlcNAc
# Outline: as §1
# [26] = target: Neu5Ac(a2-3)[GalNAc(b1-4)]Gal(b1-4)Glc
# Outline: as §1
# [27] = target: Neu5Ac(a2-6)Gal(b1-4)GlcNAc(b1-2)Man(a1-3)[GlcNAc(b1-2)Man(a1-6)]Man(b1-4)GlcNAc(b1-4)GlcNAc
# Outline: as §1
# [28] = target: Neu5Ac(a2-6)Gal(b1-4)GlcNAc(b1-2)Man(a1-6)[Gal(b1-4)GlcNAc(b1-2)Man(a1-3)]Man(b1-4)GlcNAc(b1-4)GlcNAc
# Outline: as §1
# [29] = target: Neu5Ac(a2-6)Gal(b1-4)GlcNAc(b1-3)Gal(b1-4)GlcNAc(b1-3)Gal(b1-4)GlcNAc(b1-2)Man(a1-3)[Neu5Ac(a2-6)Gal(b1-4)GlcNAc(b1-3)Gal(b1-4)GlcNAc(b1-3)Gal(b1-4)GlcNAc(b1-2)Man(a1-6)]GalNAc
# Outline: as §1
# [30] = target: Neu5Ac(a2-6)Gal(b1-4)GlcNAc(b1-6)[Gal(b1-3)GlcNAc(b1-3)]Gal(b1-4)Glc
# Outline: as §1
# [31] = target: Neu5Ac(b2-6)Gal(b1-4)GlcNAc
# Outline: as §1
# [32] = target: Neu5Gc(a2-3)Gal(b1-3)GlcNAc
# Outline: as §1
# Neu5Gc(a2-3)Gal(b1-4)Glc = target: Neu5Gc(a2-3)Gal(b1-4)Glc
# Outline: as §1
# [33] = target: Neu5Gc(a2-8)Neu5Ac(a2-3)Gal(b1-4)GlcNAc
# Outline: as §1
# [34] = target: Neu5Gc(a2-8)Neu5Gc(a2-3)Gal(b1-4)GlcNAc(b1-3)Gal(b1-4)GlcNAc
# Outline: as §1
binder,measurement,setting,value
"Clec2 (Mus musculus), Q9JL99 (protein) MQDEDGYITLNIKPRKQALSSAEPASSWWRVMALVLLISSMGLVVGLVALGIMSVTQQKYLLAEKENLSATLQQLAKKFCQELIRQSEIKTKSTFEHKCSPCATKWRYHGDSCYGFFRRNLTWEESKQYCTEQNATLVKTASQSTLDYIAERITSVRWIGLSRQNSKKDWMWEDSSVLRKNGINLSGNTEENMNCAYLHNGKIHPASCKERHYLICERNAGMTRVDQLL",glycan array binding signal (z-score),[1],9.47
same,glycan array binding signal (z-score),[2],3.96
same,glycan array binding signal (z-score),[3],-0.063
same,glycan array binding signal (z-score),[4],-0.388
same,glycan array binding signal (z-score),[5],-0.74
same,glycan array binding signal (z-score),[6],0.349
same,glycan array binding signal (z-score),Gal(a1-3)Gal(b1-3)GlcNAc,3
same,glycan array binding signal (z-score),[7],6.06
same,glycan array binding signal (z-score),[8],-0.939
same,glycan array binding signal (z-score),[9],-0.411
same,glycan array binding signal (z-score),[10],0.433
same,glycan array binding signal (z-score),[11],-0.864
same,glycan array binding signal (z-score),[12],-0.993
same,glycan array binding signal (z-score),[13],3.5
same,glycan array binding signal (z-score),[14],-0.472
same,glycan array binding signal (z-score),[15],-0.464
same,glycan array binding signal (z-score),[16],-0.166
same,glycan array binding signal (z-score),Gal3S(b1-4)Glc6S,3.71
same,glycan array binding signal (z-score),[17],1.03
same,glycan array binding signal (z-score),Gal3S6S(b1-4)GlcNAc6S,4.08
same,glycan array binding signal (z-score),Gal6P(b1-4)GlcNAc,3.62
same,glycan array binding signal (z-score),Gal6S(b1-3)GlcNAc6S,3.2
same,glycan array binding signal (z-score),[18],0.28
same,glycan array binding signal (z-score),GalNAc(b1-4)Gal(b1-4)Glc,1.12
same,glycan array binding signal (z-score),[19],-0.598
same,glycan array binding signal (z-score),[20],-0.749
same,glycan array binding signal (z-score),[21],-0.215
same,glycan array binding signal (z-score),Neu5Ac(a2-3)Gal,0.604
same,glycan array binding signal (z-score),[22],3.51
same,glycan array binding signal (z-score),[23],-0.711
same,glycan array binding signal (z-score),[24],0.837
same,glycan array binding signal (z-score),[25],0.844
same,glycan array binding signal (z-score),[26],-0.342
same,glycan array binding signal (z-score),[27],-0.833
same,glycan array binding signal (z-score),[28],-0.707
same,glycan array binding signal (z-score),[29],4.45
same,glycan array binding signal (z-score),[30],-0.654
same,glycan array binding signal (z-score),[31],0.023
same,glycan array binding signal (z-score),[32],-0.366
same,glycan array binding signal (z-score),Neu5Gc(a2-3)Gal(b1-4)Glc,-0.112
same,glycan array binding signal (z-score),[33],-0.442
same,glycan array binding signal (z-score),[34],-0.34
